Shown are actives, neighbours in structure and some others; about 5.2% of the full set was active somewhere.
CendR NRP1 mod: modulators of CendR peptide binding to human neuropilin-1 | FAM-RPARPAR peptide binding to NRP-1, fluorescence polarization | 360,000 tested, 0.85% active | AID 602438 | inhibition, % at 25 µM | O14786;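 active = inhibition or corrected inhibition above about 18%, plus a signal ratio from 0.5 to 1.5, limit read from the data, passing the limit was not always enough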
APOBEC3G inh: blocks human APOBEC3G single-stranded DNA deamination | AID 493012 | inhibition, % at 20 µM | recombinant A3G, ssDNA deamination FAM/TAMRA fluorescence | 330,000 tested, 0.28% active | Q9HC16;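 active = inhibition of at least 40% at 20 µM, with no more than 30% in the related APOBEC3A deaminase screen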;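 also: plate controls were DMSO wells with A3G for no effect and wells lacking A3G enzyme for full effect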
A3A deaminase: blocks human APOBEC3A ssDNA deamination; 330,000 tested, 0.41% active; recombinant A3A, FAM/TAMRA ssDNA deamination fluorescence; inhibition, % at 20 µM; AID 493011; P31941;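 active = at least 40% inhibition at 20 µM here, with at most 30% in a related deaminase screen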;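 also: plate controls were A3A with DMSO for no effect and wells lacking A3A enzyme for full effect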
Target sequence (P31941 whole entry, looked up): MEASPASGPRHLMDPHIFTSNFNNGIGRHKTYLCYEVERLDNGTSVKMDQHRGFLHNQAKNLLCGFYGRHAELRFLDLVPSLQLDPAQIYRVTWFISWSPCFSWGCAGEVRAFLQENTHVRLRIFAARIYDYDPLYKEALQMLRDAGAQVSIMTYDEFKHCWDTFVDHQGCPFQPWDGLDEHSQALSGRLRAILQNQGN
CR mimetic SO: caloric restriction mimetics inhibiting age-related superoxide in yeast; S. cerevisiae aged cells, superoxide DHE fluorescence; stronger effect = lower value; superoxide response (% of plate mean), % at 10 µM; 330,000 tested, 0.18% active; AID 2690;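 active = superoxide response under a set limit, about three screen SD below normal, cut at about 65% in these data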;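 also: yeast aged for seven days with compound at 30 °C before DHE staining; 100% = average MFI of all compound-treated wells on the plate with controls excluded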
ALR H2O2 inh: blocks human ALR sulfhydryl oxidase activity. inhibition, % (no concentration beside the values). 290,000 tested, 3.8% active. purified ALR, DTT oxidation, H2O2 HRP-luminol luminescence. AID 485317;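 active = mean replicate inhibition above about 79%, with every replicate also reaching it, limit read from the data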
Target sequence (P55789 whole entry, looked up): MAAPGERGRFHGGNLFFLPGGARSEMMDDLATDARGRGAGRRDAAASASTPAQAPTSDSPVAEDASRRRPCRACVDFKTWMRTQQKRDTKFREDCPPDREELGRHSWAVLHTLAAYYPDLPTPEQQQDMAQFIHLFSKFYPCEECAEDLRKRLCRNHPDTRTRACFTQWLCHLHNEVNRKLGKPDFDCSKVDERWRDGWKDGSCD
M18AAP inhibitor: blocks P. falciparum M18 aspartyl aminopeptidase. recombinant PfM18AAP, H-Glu-NHMec fluorogenic cleavage. inhibition, % at 7.35 µM. 290,000 tested, 1.2% active. AID 1822;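 active = inhibition above the campaign mean inhibition over all tested compounds plus 3 SD, cut at about 28% in these data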;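 also: 0% = plate median of test compound wells and 100% = 2 mM ZnCl2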
* = called active by the depositor; . = not tested or not shown.

SMILES	CendR NRP1 mod	APOBEC3G inh	A3A deaminase	CR mimetic SO	ALR H2O2 inh	M18AAP inhibitor
O=C(CN1CCN(c2ccccc2)CC1)Nc1ccccc1Cl	-5	-3	-2	119	98*	-8
COc1ccc2[nH]c(C)c(CCNC(=S)Nc3cc(C)cc(C)c3)c2c1	6	-9	-5	102	-2	1
Cn1c(=O)c2[nH]c(NCCCN3CCOCC3)nc2n(C)c1=O	22*	-3	-2	100	.	6
COc1ccc(CSc2nc(C)cc(C)c2S(C)(=O)=O)cc1	7	-6	-3	91	5	29*
CCC(CC)C(=O)c1c[nH]c(C(=O)NCc2ccc(F)cc2)c1	5	-8	-5	97	-4	10
CCOC(=O)Cn1c(=O)oc2cc(S(=O)(=O)NCc3ccccn3)ccc21	-20	-11	-4	95	-2	-13
Cc1ccc2[nH]cc(CCNC(=O)Nc3ccccc3)c2c1	2	-6	-3	116	98*	2
Cn1ccnc1SCC(=O)Nc1cccc(O)c1	16	-2	6	84	-10	-1
CC(C)(C)c1ccc(NC(=S)NCc2cccs2)cc1	14	-2	-2	90	-4	-15
Cc1oc(-c2ccccc2Cl)nc1CS(=O)(=O)CC(=O)N1CCOCC1	-10	3	1	108	98*	-1
CCOc1ccccc1CN1CCN(Cc2nc3ccccc3s2)CC1CCO (stereo not drawn)	8	-1	-4	99	.	-8
CCOc1ccccc1N(CC(=O)N1CCOCC1)S(=O)(=O)c1ccc(SC)cc1	28*	.	.	.	.	-10
Cc1cc(OC(=O)c2ccco2)c2c(C)cc(=O)oc2c1	-19	-6	-2	93	9	1
Cc1ccc(S(=O)(=O)c2nc(NN(C)C)sc2Cl)cc1	1	-2	-3	113	97*	12
O=C(N1CCOCC1)N1CCN(c2ccccc2)CC1	3	1	-2	93	54	0
O=C(N/N=C/c1ccc(O)cc1)c1cc[n+](Cc2ccccc2)cc1	4	-10	-6	102	99*	2
O=c1cc(O)c2ccc(O)cc2o1	-2	-10	-5	115	16	6
c1ccc(-c2cc(N3CCCCC3)ncn2)cc1	1	-1	2	109	-6	-3
O=C(CCN1CCOCC1)c1ccc(Br)cc1	-3	3	-2	91	98*	-5
O=C(Nc1ccsc1C(=O)O)c1ccc(Cl)cc1	-3	-10	-5	143	97*	-1
COc1ccc(N2CCN(CC(=O)N3N=CCC3c3ccccc3)CC2)cc1 (stereo not drawn)	2	-5	0	99	84*	-2
COC(=O)c1ccsc1NS(=O)(=O)c1ccccc1	-21	-6	-3	107	80*	-12
CC(=O)Nc1ccccc1-c1ccc(C)o1	-11	-6	-14	109	-14	7
CCCCc1nc2ccccc2c(N)c1CCC (tested in a mixture with another compound)	-3	-7	-5	101	-5	-5
Cc1ccc(N2C(=O)SC(N(CC(=O)O)c3cccc(C)c3)C2=O)cc1 (stereo not drawn)	14	3	-4	95	99*	-7
SMILES	CendR NRP1 mod	APOBEC3G inh	A3A deaminase	CR mimetic SO	ALR H2O2 inh	M18AAP inhibitor
Cc1ccc(S(=O)(=O)N2CCN(C(=O)Cc3ccccc3)CC2)cc1C	23*	-6	2	85	0	.
O=C(C1=C[C@H](c2csc3ccccc23)C[C@H](OCCCCO)O1)N1CCN(Cc2ccccc2)CC1	27*	-12	-1	.	-16	4
O=C(COC(=O)C1CCCN1C(=O)c1cccs1)Nc1ccc2c(c1)OCO2 (stereo not drawn)	12	-2	-4	105	43	-1
Fc1ccccc1NC(=S)NC1CCCC1	15	-7	-4	100	-4	-8
COc1ccc(S(=O)(=O)N2CCCCCC2)cc1NC(=O)CCc1cc(OC)c(OC)c(OC)c1	5	.	.	.	.	.
CCOC(=O)c1ccccc1NC(=O)CSc1nnc(Cc2cccn2C)n1-c1ccc(C)cc1	6	-5	-7	116	-2	3
COc1ccc(-n2c(=O)c3c4c(sc3n3c(=S)[nH]nc23)COC(C(C)C)C4)cc1 (stereo not drawn)	4	-7	-8	107	97*	14
CC(C)N1C(=O)CC(Nc2ccc(N3CCOCC3)cc2)C1=O (stereo not drawn)	-1	0	0	96	99*	21
COC(=O)C(C)Sc1ncnc2c1nnn2-c1ccc(F)cc1 (stereo not drawn)	-15	-4	-3	94	98*	-4
Cc1ccc2oc(=O)cc(CN3CCCCC3)c2c1	9	-5	-4	106	4	2
CCCCOc1ccc(C(=O)NCC(=O)NC2CCCCC2)cc1	-1	-2	3	87	-2	.
COc1ccccc1C(=O)Nc1ccc2c(c1)nc1n2CCSC1	-25	-5	-3	86	99*	5
COC(=O)C(N)Cc1ccc(Cl)cc1 (stereo not drawn)	8	-2	0	92	-17	.
CCN(c1ccc(NC(=O)COC(=O)CCC(=O)c2ccc(F)cc2)cc1)C(C)C	16	-6	-4	90	93*	11
CCCN(CC(=O)Nc1ccccc1OC)C(=O)CCC(=O)c1ccc(Cl)s1	-3	1	2	90	6	.
CC(=O)Nc1ccc(SCC(=O)c2cc(C)n(-c3ccccc3F)c2C)cc1	6	-7	-9	74	98*	6
CCOC(=O)C1CCN(Cc2cnc(Oc3ccc(Cl)cc3C)s2)CC1	-3	-6	-1	69	-2	-2
COC(=O)c1c(NC(=O)CSc2ncn[nH]2)sc(C)c1C	-7	-12	-4	101	3	.
CCOc1ccc(OCC)c(NC(=O)C2CCCN(S(=O)(=O)c3c(C)noc3C)C2)c1 (stereo not drawn)	-5	-1	1	92	-6	-9
CCN1/C(=C\C=C(C(C)=O)C(C)=O)Sc2ccccc21	-106	-5	-2	99	99*	3
CC(=O)c1ccc(S(=O)(=O)N2CCNC(=O)C2)cc1	-5	4	4	100	97*	.
CCCN(CCC)CCCNC(=O)C1CCN(S(=O)(=O)c2cccc3nsnc23)CC1	-4	-5	-3	103	2	1
CCn1c(=O)n(CC)c2cc(N3CCCC3)c(NC(=O)c3cc(Br)ccc3OC)cc21	.	-6	-7	124	11	30*
